# Target: T1, Aspartate--tRNA(Asp/Asn) ligase (Mycobacterium tuberculosis (strain ATCC 25618 / H37Rv)) (UniProt P9WFW3)
# T1 sequence (whole entry): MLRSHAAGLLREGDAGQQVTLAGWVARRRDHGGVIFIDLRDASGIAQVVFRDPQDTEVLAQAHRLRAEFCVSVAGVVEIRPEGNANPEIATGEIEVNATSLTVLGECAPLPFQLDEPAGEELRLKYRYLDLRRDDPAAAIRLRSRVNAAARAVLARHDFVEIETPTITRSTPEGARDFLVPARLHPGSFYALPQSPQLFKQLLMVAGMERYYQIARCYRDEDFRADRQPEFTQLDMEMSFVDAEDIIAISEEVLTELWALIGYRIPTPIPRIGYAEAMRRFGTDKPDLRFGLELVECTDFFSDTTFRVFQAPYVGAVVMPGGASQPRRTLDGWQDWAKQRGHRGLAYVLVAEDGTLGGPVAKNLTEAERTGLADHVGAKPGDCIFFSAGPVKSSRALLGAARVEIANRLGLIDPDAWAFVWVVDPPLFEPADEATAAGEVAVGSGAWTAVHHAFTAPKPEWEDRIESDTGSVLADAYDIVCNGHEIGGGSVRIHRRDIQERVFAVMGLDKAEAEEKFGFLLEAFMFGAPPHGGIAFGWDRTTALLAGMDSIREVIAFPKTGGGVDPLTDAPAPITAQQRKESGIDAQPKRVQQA
# Assay: Assay for Asp RNA synthetase-1 from Mycobacterium tuberculosis
# Format: functional
# Design: scale not given: in the data most compounds retested in dose-response had high values
# Details: 30 µM
row,SMILES,Percent Effect [%]
1,CN(Cc1ccc2c(c1)OCO2)Cc1nc2c(cnn2C)c(=O)[nH]1,-0.843
2,O=C(NCC1CC1)C1=NOC2(CCN(S(=O)(=O)c3cccs3)C2)C1 (stereo not given),2.15
3,Cc1nnc2n1CCN(CCS(=O)(=O)c1ccccc1)C2,-4.37
4,Cn1cc(N2CC3(CCN(CC4CCOCC4)CC3)OCC2=O)cn1,-2.85
5,COc1cccc(COCC(=O)N2CCCC(c3cc(C)[nH]n3)C2)c1 (stereo not given),1.92
6,CC[C@H](C)[C@H](NC(=O)c1ccccc1-n1cnnn1)C(=O)OC,3.95
7,CCN(Cc1ccc2c(c1)OCO2)Cc1nc(C)no1,4.08
8,Cc1ccc(C(=O)NCCCN2CCOCC2)c(Cl)c1,0.357
9,Cn1cccc1C(=O)N1CCCN(CCCc2ccccc2)CC1,0.0912
10,CCN1C(=O)C(C)(C)c2cc(NC(=O)c3ccco3)ccc21,10.8
11,COC(=O)C(c1cc(F)ccc1F)N(C)C(=O)c1csnn1 (stereo not given),3.92
12,Cc1ccccc1CNC(=O)Cc1c(C)nc2cc(=O)[nH]n2c1C,-0.856
13,c1ccc2sc(CN3CCOC(Cn4cncn4)C3)nc2c1 (stereo not given),-5.32
14,Cc1cc2c(=O)n3c(nc2s1)CCN(C(=O)c1scnc1C)CC3,-1.56
15,Cc1cc(CC(=O)N(CC2CN(C)CCO2)c2nccs2)no1 (stereo not given),-0.67
16,O=C(c1ccccn1)N1CCCC(c2nccn2Cc2ccncc2)C1 (stereo not given),6.99
17,O=C(COc1cccc2c1CCC2=O)NCCSc1ccccc1,3.02
18,CCOC1COC2(CCN(S(=O)(=O)c3cccc(F)c3)CC2)C1 (stereo not given),16.4
19,CCN1CCCN(C(=O)c2cnc(OC(C)C)c(Cl)c2)CC1,-0.365
20,CSCCCN1CCCC1c1noc(C)n1 (stereo not given),1.68

row,SMILES,Percent Effect [%]
1,O=C(Nc1ccccc1)N1CCn2nnc(COc3cccnc3)c2C1,9.35
2,c1cnc(N2CCOC3(CCN(CC4CCCCC4)CC3)C2)nc1,-0.897
3,CN(C(=O)C1CSCN1S(=O)(=O)c1ccc(F)cc1)C1CC1 (stereo not given),-0.268
4,COc1nc2c(cc1C(=O)N1C[C@H](N)C[C@H]1C(=O)NC(C)C)CCC2,-4.9
5,C[C@@H]1CN(C(=O)c2ccc(C#N)nc2)CC[C@@]1(O)C1CCOCC1,-2.71
6,CCCNC(=O)C1CCN(Cc2csc(C(C)(C)C)n2)CC1,-0.628
7,Cc1ccccc1C(=O)Nc1cnn(CC(=O)NC2CCCC2)c1,2.07
8,CCc1noc(CN(C)Cc2ccc(N3CCCCC3)cc2)n1,-2.17
9,Cc1nnc(NCc2ccccc2Cl)c(C#N)c1C,16.3
10,O=C(Cn1c(=O)nc2n1C(=O)N(c1ccccc1)C2)Nc1ccccc1,-4
11,Cn1cccc1CNC(=O)CCCc1nnc2ccccn12,1.36
12,CCc1nnc2n1CCN(C(=O)C(C)COCc1ccccc1)C2 (stereo not given),0.562
13,CCc1nc2n(n1)CC(Nc1cc(C)nc3ncnn13)CC2 (stereo not given),-4.28
14,CC(=O)N1[C@H](CN(C)C)C[C@@H]2CN(C(=O)c3cccc(F)c3)CC[C@@H]21,-0.523
15,O=S(=O)(CCNC1CCc2ncnn2C1)c1ccccc1 (stereo not given),1.06
16,NC(=O)CC1CCN(C(=O)NCc2ccccc2-n2cccn2)CC1,-3.48
17,CCOCC1CC2(CCN(C(=O)c3ccccc3F)CC2)CO1 (stereo not given),3.1
18,CC(C)c1nccn1C1CCCN(C(=O)c2ccc3c(c2)OCO3)C1 (stereo not given),-0.317
19,CN1CCC(c2nnc(CN3CCC(O)CC3)n2C)CC1,10.8
20,CCCNC(=O)NC(=O)CN(CC(C)O)c1ccccc1 (stereo not given),1.53

# Reference: ChEMBL document CHEMBL3988442, “University of Dundee, Small-Polar-MMV Screening Library” (2021)
